# Measurements reported in the supplement of paper PMC10037445.
# In all, about 2,900 compounds were measured (“NF-kB SEAP reporter activity, fold change vs agonist alone”: median about 0.99, highest 2% from about 2.6 on). This is one part of a sample in which the highest values are shown more often than they occur.
# Legend:
# RAW-Dual [1] = test: NF-kB SEAP reporter activity, fold change vs agonist alone; higher = enhanced NF-kB activity
# In short: (§1)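 RAW-Dual macrophages were seeded in DMEM at 50,000 cells/well in 384-well plates, given 50 nL of library stock by pin tool, and given a PRR agonist 1 h later. Plates were held at 37 °C, 5% CO2 for 20 hours, after which supernatant was read for IRF by QuantiLuc luminescence and for NF-κB by QuantiBlue absorbance at 620 nm. Reporter activity is expressed as fold change over wells that received agonist alone. A well was called cytotoxic when IncuCyte confluency fell below 70% of agonist controls in both mask sets.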
# RAW-Dual [2] = test: NF-kB SEAP reporter activity, fold change vs agonist alone; cytotoxicity flag (confluency mask): cytotoxic (confluency <70% of control); library stock concentration (final ~1000-fold dilution): 10 mM; higher = enhanced NF-kB activity
# In short: as §1
# RAW-Dual [3] = test: NF-kB SEAP reporter activity, fold change vs agonist alone; cytotoxicity flag (confluency mask): not cytotoxic; library stock concentration (final ~1000-fold dilution): 10 mM; higher = enhanced NF-kB activity
# In short: as §1
# RAW-Dual [4] = test: NF-kB SEAP reporter activity, fold change vs agonist alone; cytotoxicity flag (confluency mask): not cytotoxic; library stock concentration (final ~1000-fold dilution): 2 mM; higher = enhanced NF-kB activity
# In short: as §1
# [5] = library stock concentration (final ~1000-fold dilution): 10 mM, cytotoxicity flag (confluency mask): cytotoxic (confluency <70% of control), agonist: Imiquimod (TLR7) […]
# [6] = library stock concentration (final ~1000-fold dilution): 10 mM, cytotoxicity flag (confluency mask): cytotoxic (confluency <70% of control), agonist: MPLA (TLR4) […]
# [7] = agonist: ODN 1826 (TLR9) 0.5 ug/mL
# [8] = agonist: Pam2CSK4 (TLR2/6) 0.1 ug/mL
# [9] = agonist: Pam3CSK4 (TLR2/1) 0.1 ug/mL
# [10] = library stock concentration (final ~1000-fold dilution): 10 mM, cytotoxicity flag (confluency mask): not cytotoxic, agonist: Imiquimod (TLR7) […]
# [11] = library stock concentration (final ~1000-fold dilution): 10 mM, cytotoxicity flag (confluency mask): not cytotoxic, agonist: MPLA (TLR4) […]
smiles,measurement,setting,value
CC(C)(C)c1cc(C=C(C#N)C#N)cc(Br)c1O,NF-kB SEAP reporter activity,RAW-Dual [1]; [5],2.04
same,NF-kB SEAP reporter activity,RAW-Dual [1]; [6],2.25
same,NF-kB SEAP reporter activity,RAW-Dual [2]; agonist: LPS (TLR4) 0.1 ug/mL,2.48
same,NF-kB SEAP reporter activity,RAW-Dual [2]; [7],1.29
same,NF-kB SEAP reporter activity,RAW-Dual [2]; [8],0.571
same,NF-kB SEAP reporter activity,RAW-Dual [2]; [9],0.667
CC(C)(C)c1cc(C=C(C#N)C#N)cc(C(C)(C)C)c1O,NF-kB SEAP reporter activity,RAW-Dual [1]; [5],1.7
same,NF-kB SEAP reporter activity,RAW-Dual [1]; [6],2.56
same,NF-kB SEAP reporter activity,RAW-Dual [2]; agonist: LPS (TLR4) 0.1 ug/mL,5.32
same,NF-kB SEAP reporter activity,RAW-Dual [2]; [7],1.32
same,NF-kB SEAP reporter activity,RAW-Dual [2]; [8],0.729
same,NF-kB SEAP reporter activity,RAW-Dual [2]; [9],1.48
N#CC(C#N)=Cc1ccc(O)c(O)c1,NF-kB SEAP reporter activity,RAW-Dual [1]; [10],0.89
same,NF-kB SEAP reporter activity,RAW-Dual [1]; [11],1.33
same,NF-kB SEAP reporter activity,RAW-Dual [3]; agonist: LPS (TLR4) 0.1 ug/mL,1.19
same,NF-kB SEAP reporter activity,RAW-Dual [3]; [7],0.619
same,NF-kB SEAP reporter activity,RAW-Dual [3]; [8],0.821
same,NF-kB SEAP reporter activity,RAW-Dual [3]; [9],0.937
CN1C(=O)C23CC4(C56CC78SSC(CO)(C(=O)N7C5Nc5ccccc56)N(C)C8=O)c5ccccc5NC4N2C(=O)C1(CO)SS3 (stereo unspecified),NF-kB SEAP reporter activity,RAW-Dual [1]; [5],0.117
same,NF-kB SEAP reporter activity,RAW-Dual [1]; [6],0.183
same,NF-kB SEAP reporter activity,RAW-Dual [2]; agonist: LPS (TLR4) 0.1 ug/mL,0.372
same,NF-kB SEAP reporter activity,RAW-Dual [2]; [7],0.141
same,NF-kB SEAP reporter activity,RAW-Dual [2]; [8],0.0829
same,NF-kB SEAP reporter activity,RAW-Dual [2]; [9],0.196
CCc1c2c(nc3ccccc13)-c1cc3c(c(=O)n1C2)COC(=O)C3(O)CC (stereo unspecified),NF-kB SEAP reporter activity,RAW-Dual [1]; [6],1.62
same,NF-kB SEAP reporter activity,RAW-Dual [2]; agonist: LPS (TLR4) 0.1 ug/mL,0.384
same,NF-kB SEAP reporter activity,RAW-Dual [2]; [7],2.29
same,NF-kB SEAP reporter activity,RAW-Dual [2]; [8],0.788
same,NF-kB SEAP reporter activity,RAW-Dual [2]; [9],0.641
CCC1(O)C(=O)OCc2c1cc1n(c2=O)Cc2cc3ccccc3nc2-1 (stereo unspecified),NF-kB SEAP reporter activity,"RAW-Dual [1]; library stock concentration (final ~1000-fold dilution): 2 mM, cytotoxicity flag (confluency mask): not cytotoxic, agonist: Imiquimod (TLR7) […]",1.45
same,NF-kB SEAP reporter activity,"RAW-Dual [1]; library stock concentration (final ~1000-fold dilution): 2 mM, cytotoxicity flag (confluency mask): not cytotoxic, agonist: MPLA (TLR4) […]",1.83
same,NF-kB SEAP reporter activity,RAW-Dual [4]; agonist: LPS (TLR4) 0.1 ug/mL,4.12
same,NF-kB SEAP reporter activity,RAW-Dual [4]; [7],1.47
same,NF-kB SEAP reporter activity,RAW-Dual [4]; [8],1.05
same,NF-kB SEAP reporter activity,RAW-Dual [4]; [9],1.74
C=CC1CN2CCC3(C(=O)Nc4ccccc43)C2CC1/C(=C\OC)C(=O)OC (stereo unspecified),NF-kB SEAP reporter activity,RAW-Dual [1]; [10],0.91
same,NF-kB SEAP reporter activity,RAW-Dual [1]; [11],1.1
same,NF-kB SEAP reporter activity,RAW-Dual [3]; agonist: LPS (TLR4) 0.1 ug/mL,0.951
same,NF-kB SEAP reporter activity,RAW-Dual [3]; [7],0.904
same,NF-kB SEAP reporter activity,RAW-Dual [3]; [8],0.882
same,NF-kB SEAP reporter activity,RAW-Dual [3]; [9],0.928
CC(=O)O.Cc1cc2c(C(C)C)c(O)c(O)c(C=O)c2c(O)c1-c1c(C)cc2c(C(C)C)c(O)c(O)c(C=O)c2c1O,NF-kB SEAP reporter activity,RAW-Dual [1]; [10],0.906
same,NF-kB SEAP reporter activity,RAW-Dual [1]; [11],0.963
same,NF-kB SEAP reporter activity,RAW-Dual [3]; agonist: LPS (TLR4) 0.1 ug/mL,3.69
same,NF-kB SEAP reporter activity,RAW-Dual [3]; [7],0.908
same,NF-kB SEAP reporter activity,RAW-Dual [3]; [8],1.15
same,NF-kB SEAP reporter activity,RAW-Dual [3]; [9],1.2
CC[C@H]1CN2CC[C@]3(C(=O)Nc4ccccc43)[C@@H]2C[C@@H]1/C(=C\OC)C(=O)OC,NF-kB SEAP reporter activity,RAW-Dual [1]; [10],0.86
same,NF-kB SEAP reporter activity,RAW-Dual [1]; [11],1.04
same,NF-kB SEAP reporter activity,RAW-Dual [3]; agonist: LPS (TLR4) 0.1 ug/mL,1.21
same,NF-kB SEAP reporter activity,RAW-Dual [3]; [7],1.05
same,NF-kB SEAP reporter activity,RAW-Dual [3]; [8],0.949
same,NF-kB SEAP reporter activity,RAW-Dual [3]; [9],1.03
COc1cc2c(c(OC)c1OC)-c1ccc(OC)c(=O)cc1C(NC(C)=O)CC2 (stereo unspecified),NF-kB SEAP reporter activity,RAW-Dual [1]; [10],2.62
same,NF-kB SEAP reporter activity,RAW-Dual [1]; [11],1.98
same,NF-kB SEAP reporter activity,RAW-Dual [3]; agonist: LPS (TLR4) 0.1 ug/mL,4.93
same,NF-kB SEAP reporter activity,RAW-Dual [3]; [7],3.47
same,NF-kB SEAP reporter activity,RAW-Dual [3]; [8],2.44
same,NF-kB SEAP reporter activity,RAW-Dual [3]; [9],2.52
CN1C2CCC1CC(OC(=O)C(CO)c1ccccc1)C2.CN1C2CCC1CC(OC(=O)C(CO)c1ccccc1)C2.O.O=S(=O)(O)O (stereo unspecified),NF-kB SEAP reporter activity,RAW-Dual [1]; [10],0.838
same,NF-kB SEAP reporter activity,RAW-Dual [1]; [11],0.986
same,NF-kB SEAP reporter activity,RAW-Dual [3]; agonist: LPS (TLR4) 0.1 ug/mL,0.923
same,NF-kB SEAP reporter activity,RAW-Dual [3]; [7],0.83
same,NF-kB SEAP reporter activity,RAW-Dual [3]; [8],0.79
same,NF-kB SEAP reporter activity,RAW-Dual [3]; [9],1.05
CC12CCC3C(CCC4=C(O)C(=O)CCC43C)C1CCC2=O (stereo unspecified),NF-kB SEAP reporter activity,RAW-Dual [1]; [10],0.986
same,NF-kB SEAP reporter activity,RAW-Dual [1]; [11],1.01
same,NF-kB SEAP reporter activity,RAW-Dual [3]; agonist: LPS (TLR4) 0.1 ug/mL,1.17
same,NF-kB SEAP reporter activity,RAW-Dual [3]; [7],1.21
same,NF-kB SEAP reporter activity,RAW-Dual [3]; [8],1.07
same,NF-kB SEAP reporter activity,RAW-Dual [3]; [9],1.23
Nc1ncnc2c1ccn2C1OC(CO)C(O)C1O (stereo unspecified),NF-kB SEAP reporter activity,RAW-Dual [1]; [5],0.147
same,NF-kB SEAP reporter activity,RAW-Dual [1]; [6],0.247
same,NF-kB SEAP reporter activity,RAW-Dual [2]; agonist: LPS (TLR4) 0.1 ug/mL,0.531
same,NF-kB SEAP reporter activity,RAW-Dual [2]; [7],0.19
same,NF-kB SEAP reporter activity,RAW-Dual [2]; [8],0.0753
same,NF-kB SEAP reporter activity,RAW-Dual [2]; [9],0.156
Cl.NCCc1ccc(S(=O)(=O)F)cc1,NF-kB SEAP reporter activity,RAW-Dual [1]; [10],1.07
same,NF-kB SEAP reporter activity,RAW-Dual [1]; [11],1.23
same,NF-kB SEAP reporter activity,RAW-Dual [3]; agonist: LPS (TLR4) 0.1 ug/mL,1.6
same,NF-kB SEAP reporter activity,RAW-Dual [3]; [7],1.01
same,NF-kB SEAP reporter activity,RAW-Dual [3]; [8],1.03
same,NF-kB SEAP reporter activity,RAW-Dual [3]; [9],1.9
CC1CCC/C=C/C2CC(O)CC2C(O)/C=C/C(=O)O1 (stereo unspecified),NF-kB SEAP reporter activity,RAW-Dual [1]; [10],1.48
same,NF-kB SEAP reporter activity,RAW-Dual [1]; [11],0.636
same,NF-kB SEAP reporter activity,RAW-Dual [3]; agonist: LPS (TLR4) 0.1 ug/mL,0.305
same,NF-kB SEAP reporter activity,RAW-Dual [3]; [7],0.297
same,NF-kB SEAP reporter activity,RAW-Dual [3]; [8],0.209
same,NF-kB SEAP reporter activity,RAW-Dual [3]; [9],0.469
O=C(O)CCCc1ccc(N(CCCl)CCCl)cc1,NF-kB SEAP reporter activity,RAW-Dual [1]; [10],0.998
same,NF-kB SEAP reporter activity,RAW-Dual [1]; [11],1
same,NF-kB SEAP reporter activity,RAW-Dual [3]; agonist: LPS (TLR4) 0.1 ug/mL,0.89
same,NF-kB SEAP reporter activity,RAW-Dual [3]; [7],1.04
same,NF-kB SEAP reporter activity,RAW-Dual [3]; [8],1.21
same,NF-kB SEAP reporter activity,RAW-Dual [3]; [9],1.24
Cn1c(CCCCCCC(=O)NO)nc2cc(N(CCCl)CCCl)ccc21,NF-kB SEAP reporter activity,RAW-Dual [1]; [5],1.62
same,NF-kB SEAP reporter activity,RAW-Dual [1]; [6],2.33
same,NF-kB SEAP reporter activity,RAW-Dual [2]; agonist: LPS (TLR4) 0.1 ug/mL,3.35
same,NF-kB SEAP reporter activity,RAW-Dual [2]; [7],1.5
same,NF-kB SEAP reporter activity,RAW-Dual [2]; [8],1.55
same,NF-kB SEAP reporter activity,RAW-Dual [2]; [9],1.91
